Consider 21 compounds from PubChem BioAssay (NCATS).

The structures appear in SMILES notation. Unmarked numbers belong to inactive results. Records with an inconclusive call do not appear. The source made the active and inactive calls. The call rests on the fitted dose curve; in most records, active means well fitted curve in the direction sought with a large enough effect; inconclusive means small, poorly fitted or top-dose-only effect, or another doubt; inactive means no such curve, though single readings can be large; an effect the other way counts as inactive or inconclusive. Where a SMILES comes first, the peptide text is derived from it.

For test [1], the target named is Glutathione peroxidase 1 (Homo sapiens) (UniProt P07203). Nature of the test: Primary qHTS Assay for Inhibitors of Recombinant Selenoprotein Glutathione Peroxidase 1 (GPX1) (AID 1845191). Further: nearly all actives have a fitted effect of over 65% in size. On activity, negative = inhibition: on the % scale 0 is the no-effect control and ±100 the full control effect. The method, boiled down: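 GPX1 10 nM, GR 100 nM, GSH 1 mM, NADPH 0.5 mM, CHP 0.5 mM (final). 30-min cpd preincubation, RT. Ex340/Em450 read t=0, t=15 min.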
Background: qHTS replaces the single test concentration by a dilution series.

Test [2] addresses Phospholipid hydroperoxide glutathione peroxidase GPX4 (Homo sapiens) (UniProt P36969). Nature of the test: Primary qHTS Assay for Inhibitors of Recombinant Selenoprotein Glutathione Peroxidase 4 (GPX4) (AID 1845192). Further: nearly all actives have a fitted effect of over 65% in size. Put shortly: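 qHTS, GR-coupled: GPX4 200 nM + cpd 30 min RT → GSH 1 mM, NADPH 0.5 mM, GR 100 nM → CHP 0.5 mM start; fluor 340/450 at t0 and t15 min; no-enzyme wells as control.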

Test [3] addresses Luciferin 4-monooxygenase (Photinus pyralis) (UniProt P08659). Nature of the test: Primary firefly luciferase (FLuc) qHTS assay for identification of artifact compounds. (AID 1845220). Further: nearly all actives have a fitted effect of over 60% in size. Further: potency means the concentration at half of the fitted maximal effect. The method, boiled down: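 qHTS, 15 min compound preincubation with substrate (10 uM luciferin, 10 uM ATP) at RT, then 10 nM FLuc; 5 min; luminescence; % inhibition vs no-enzyme/DMSO controls, 4-parameter Hill fit.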

Test [4] in a line: Primary fluorescence-based thiol-reactive (MSTI) qHTS assay for identification of artifact compounds. (AID 1845221). Further: nearly all actives have a fitted effect of over 65% in size. Further: potency means the concentration at half of the fitted maximal effect.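 On activity change, negative = thiol reactive: series mostly up to about 54 µM; thiol-reactive compounds lower the probe fluorescence signal.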 Put shortly:
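In PBS pH 7.4 with 2% DMSO, each compound met 4 uM MSTI for one hour at ambient temperature, shielded from light, before fluorescence detection.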

Test [5] deals with Nanoluciferase (engineered Oplophorus gracilirostris luciferase). Nature of the test: Primary Nanoluciferase (NLuc) qHTS assay for identification of artifact compounds. (AID 1845222). Further: series mostly up to about 54 µM. Put shortly: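 Luminescence read-out of secreted NLuc in S16 cell conditioned medium (1:55); compounds tested with 15 min RT preincubation, then Nano-Glo substrate 1:100, 5 min. % inhibition vs no-enzyme and DMSO controls, 4-parameter Hill fit.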

A short description of test [6]: NCATS anti-infectives library activity on HEK293 viability as a counter-qHTS vs the C. elegans viability qHTS (AID 1745854).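 Further: HEK293 cells exposed to compounds for 24 hr before the viability read; on the % scale 0 is the no-effect control and ±100 the full control effect.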 The method, boiled down: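 Counter-screen for cytotoxicity: HEK293, 24 hr, 37C, compounds up to 41.7 uM final (a dilution series, 1:5). Readout CellTiter-Glo luminescence, 10 min RT. Digitonin control, 83.3 uM final.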
Test [7] is described as follows: Primary redox qHTS assay for identification of artifact compounds. (AID 1845223).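 Further: 0% = DMSO and 100% = reference compound.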 Put shortly: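 Redox-cycling detection via DTT (250 uM final) oxidation coupled to Amplex Red (25 uM)/HRP (250 mU/mL) in HBSS. 15 min preincubation plus 30 min after DTT, room temperature. Ex/Em 525/598 nm; 4-parameter Hill fit against DMSO and 10 uM DA3003.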

Sequence of Phospholipid hydroperoxide glutathione peroxidase GPX4 (Homo sapiens) (P36969 whole entry, looked up): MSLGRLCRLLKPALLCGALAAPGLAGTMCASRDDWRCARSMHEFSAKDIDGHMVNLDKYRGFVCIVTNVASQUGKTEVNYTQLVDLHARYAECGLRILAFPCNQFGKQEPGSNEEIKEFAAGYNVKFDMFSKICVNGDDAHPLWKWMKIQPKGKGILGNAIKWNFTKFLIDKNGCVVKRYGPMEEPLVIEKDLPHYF
Sequence of Glutathione peroxidase 1 (Homo sapiens) (P07203 whole entry, looked up): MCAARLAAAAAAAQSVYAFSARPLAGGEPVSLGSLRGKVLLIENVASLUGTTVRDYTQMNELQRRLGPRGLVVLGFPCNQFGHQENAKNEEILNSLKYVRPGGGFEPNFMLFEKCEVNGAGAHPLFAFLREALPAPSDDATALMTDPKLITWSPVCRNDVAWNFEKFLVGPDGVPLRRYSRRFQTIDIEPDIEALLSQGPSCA

With `NC(Cc1c[nH]c2ccc(O)cc12)C(=O)O` (configuration not stated), the Potency entry in test [1], in test [2] and in test [3] was “inactive” each time. Besides, the Potency in test [4] is 16.8 µM (active).
`C/C=C/C=C/[C@@H]1O[C@](O)([C@H](CC)C(=O)NC/C=C/C=C(\C)[C@@H](OC)[C@@H](C)[C@@H]2O[C@H](/C=C/C=C/C=C(\C)C(=O)c3c(O)ccn(C)c3=O)[C@H](O)[C@@H]2O)[C@H](O)[C@H](O)C1(C)C`: the Potency entry in test [1] and in test [2] was “inactive” in each case. Further, the outcome in test [3] is “inactive [at 11.6 µM]”. The activity change, negative = thiol reactive in test [4] is 94.3% [at 11.5 µM].
As to `CCCC1=CC2=C(CO1)C(=O)C(C)(O)C(OC(=O)c1c(C)cc(OC)cc1O)C2` (configuration not stated), the Potency entry in test [1], in test [2], in test [3], in test [4] and in test [5] was “inactive” in each case.
As for `C=C1CC[C@@]2(OC1)O[C@H]1CC3[C@@H]4CC=C5C[C@@H](O)C[C@@H](O[C@@H]6OC[C@H](O)[C@H](O)[C@H]6O[C@@H]6O[C@@H](C)[C@H](O)[C@@H](O)[C@H]6O)[C@]5(C)C4CC[C@]3(C)[C@H]1[C@@H]2C` (some centres not stated), the Potency result in test [1], in test [2], in test [3] and in test [4] was “inactive” in each case.
As for `COc1cnc(-n2cnc(C)n2)c2[nH]cc(C(=O)C(=O)N3CCN(C(=O)c4ccccc4)CC3)c12`, the compound was classed as inactive in test [6]. Further, the Potency entry in test [1], in test [2], in test [3], in test [4], in test [5] and in test [7] was “inactive” in each case.
As to `Cc1cc(C(=O)N2Cc3cnn(C)c3Nc3ccccc32)ccc1CNC(=O)N1CCN(Cc2cc(O)cc(O)c2)CC1`, the Potency entry in test [1], in test [2], in test [3] and in test [4] was “inactive” throughout.
For the compound `CCCCOc1nc(N)c2c(n1)N(Cc1cccc(CN3CCCC3)c1)CC(=O)N2`, the outcome in test [6] was inactive. The Potency entry in test [1], in test [2], in test [3] and in test [5] was “inactive” in each case.
In the case of `CCC(C)/C=C(C)/C=C/C1=CC2=C(Cl)C(=O)C(C)(OC(C)=O)C(=O)C2=CN1C(CCC(=O)O)C(=O)O` (configuration not stated), the Potency result in test [1], in test [2] and in test [3] was “inactive” in each case. Moreover, in test [4], the Potency was 0.367 µM (active).
With `Cn1cc(Nc2cnccc2C(=O)O)c2cccnc21`, the Potency entry in test [1], in test [2], in test [3], in test [4] and in test [5] was “inactive” throughout.
Consider `Cc1onc(-c2c(Cl)cccc2Cl)c1CC(=O)NCc1ccc(OCC(F)(F)F)nc1`, for which the Potency result in test [1], in test [2], in test [3], in test [4] and in test [5] was “inactive” throughout.
On to `O=C(O)c1cc(C(F)(F)F)ccc1N1CC[C@H](OCc2ccccn2)C1`, for which the result in test [6] was inactive. The Potency entry in test [1], in test [2], in test [3], in test [5] and in test [7] was “inactive” in each case.
Take `Fc1ccccc1-c1nc2ccn(Cc3ccc(-c4ccc(C(F)(F)F)cc4C(F)(F)F)nn3)cc-2n1`: the call in test [6] was inactive. In addition, the Potency entry in test [1], in test [2], in test [3] and in test [7] was “inactive” each time.
Consider `O=C(O)C(Cc1ccccc1)NC(=O)C1CCCN1` (stereo not drawn) (H-Pro-Phe-OH; configuration not given here), for which the Potency entry in test [1], in test [2], in test [3] and in test [4] was “inactive” in each case.
Turning to `COC(=O)C1=CO[C@@H](O[C@@H]2O[C@H](CO)[C@@H](O)[C@H](O)[C@H]2O)[C@@H]2[C@@H](C)[C@@H](OC(=O)/C=C/c3ccccc3)[C@@H](O)[C@H]12`, the Potency entry in test [1], in test [2] and in test [3] was “inactive” in each case.
With `CCc1nn(CCO)c(CC)c1Oc1cc(C#N)cc(C#N)c1`, the call in test [6] was inactive. The Potency result in test [1], in test [2], in test [3], in test [4] and in test [5] was “inactive” throughout.
For the compound `COc1ccc(OC)c(C2C(C#N)=C(N)Oc3n[nH]c(-c4ccc5ccccc5c4)c32)c1` (configuration not stated), the Potency entry in test [1], in test [2], in test [3] and in test [4] was “inactive” each time.
For the compound `CC1(C)CC[C@]2(C(=O)O[C@@H]3O[C@H](CO[C@@H]4O[C@H](CO)[C@@H](O)[C@H](O)[C@H]4O)[C@@H](O)[C@H](O[C@@H]4O[C@H](CO)[C@@H](O)[C@H](O)[C@H]4O)[C@H]3O)CC[C@]3(C)C(=CCC4[C@@]5(C)CC[C@H](O[C@@H]6OC[C@@H](O)[C@H](O)[C@H]6O)[C@@](C)(C(=O)O)C5CC[C@]43C)[C@@H]2C1` (some centres not stated), the Potency result in test [1] and in test [2] was “inactive” in each case. For the same compound, in test [3], the outcome is “inactive [at 11.6 µM]”. Further, in test [4], the activity change, negative = thiol reactive was 183% [at 11.5 µM]. For the same compound, in test [5], the activity, negative = inhibition was 1.63% [at 11.6 µM].
As to `CC1CCC2C(C)(C)[C@H](O)CC[C@]2(C)C12Cc1c(O)cc3c(c1O2)CN(C(CCC(=O)O)C(=O)O)C3=O` (some centres not stated), the Potency entry in test [1], in test [2], in test [3] and in test [4] was “inactive” each time.
Regarding `C[C@@H]1[C@H](O)[C@@H]2OC(=O)C3=C2[C@H](CCC3)[C@@]12C[C@@H](c1ccoc1)OC2=O`, the Potency result in test [1], in test [2], in test [3], in test [4] and in test [5] was “inactive” in each case.
In the case of `O=C(/C=C/C=C/c1ccc2c(c1)OCO2)N1CCCCC1`, the Potency entry in test [1], in test [2], in test [4] and in test [5] was “inactive” in each case. Moreover, the Potency in test [3] is 10.7 µM (active).
Regarding `CC(C)=CCC/C(C)=C/CO[C@@H]1O[C@H](CO[C@@H]2O[C@@H](CO)[C@H](O)[C@H]2O)[C@@H](O)[C@H](O)[C@H]1O`, the Potency entry in test [1], in test [2] and in test [3] was “inactive” in each case.
